Screening results from PubChem BioAssay.
Most compounds without a hit are left out; they make up all but 3.5% or so of the library.
FBW7 act: activators of human E3 ligase FBW7; AID 1259310; 650,000 compounds, 0.13% hits; normalized activity (activation), % at 26.1 µM; AlphaScreen FBW7–phospho-cyclin E peptide binding, activator screen; Q969H0; in the data active = normalized activity above about 1.9%;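 also: purified mutant Fbw7 with reduced substrate affinity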
Target sequence (Q969H0 whole entry, looked up): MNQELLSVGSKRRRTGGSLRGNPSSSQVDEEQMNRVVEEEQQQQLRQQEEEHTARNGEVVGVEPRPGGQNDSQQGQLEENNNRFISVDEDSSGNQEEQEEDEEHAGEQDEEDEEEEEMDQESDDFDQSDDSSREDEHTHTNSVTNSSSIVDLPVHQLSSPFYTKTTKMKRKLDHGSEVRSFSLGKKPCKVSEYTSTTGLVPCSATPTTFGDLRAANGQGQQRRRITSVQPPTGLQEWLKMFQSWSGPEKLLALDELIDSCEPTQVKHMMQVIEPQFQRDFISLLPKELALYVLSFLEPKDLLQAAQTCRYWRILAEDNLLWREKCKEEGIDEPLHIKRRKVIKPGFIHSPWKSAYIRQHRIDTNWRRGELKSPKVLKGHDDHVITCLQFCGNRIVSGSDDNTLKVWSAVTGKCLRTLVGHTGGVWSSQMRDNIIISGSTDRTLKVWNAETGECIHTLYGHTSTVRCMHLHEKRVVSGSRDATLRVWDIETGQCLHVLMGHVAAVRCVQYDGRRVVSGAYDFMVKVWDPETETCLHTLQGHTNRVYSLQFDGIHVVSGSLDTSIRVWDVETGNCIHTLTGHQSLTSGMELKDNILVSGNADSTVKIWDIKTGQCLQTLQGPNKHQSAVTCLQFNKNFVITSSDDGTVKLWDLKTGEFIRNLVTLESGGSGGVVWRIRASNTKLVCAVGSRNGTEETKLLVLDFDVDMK
TEAD-YAP block: TEAD-YAP interaction inhibition | 640,000 compounds, 1.4% hits | HEK-TIYL cells, TEAD-Gal4/YAP UAS-luciferase luminescence | inhibition, % at 9.12 µM; in the data active = inhibition above about 32%;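 also: 0% = median of test compound wells and 100% = reference inhibitor wells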
MITF primary: inhibitors of human MITF; AID 1259374; 650,000 compounds, 0.91% hits; O75030; AlphaScreen MITF homodimerization, bead proximity signal; inhibition, % at 2.6 µM; in the data active = inhibition above about 50%;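 also: 0% = vehicle wells with protein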
GPR151 ag: human GPR151 activation. Q8TDV0. PathHunter beta-arrestin GPR151 cells, luminescence. activation, % at 11.2 µM. 650,000 compounds, 1% hits. AID 1508602; in the data active = activation above about 4.9%;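 also: 0% = median of compound wells and 100% = cells with positive control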
GPR151 confirm: human GPR151 activation, confirmation screen; activation, % at 11.2 µM; shares compounds with GPR151 ag; 6,700 tested, under 10 active; GPR151 PathHunter beta-arrestin cells, luminescence, 90 min; % of EA-reagent control over plate median;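 active = mean percent activation across replicates above the confirmation screen cutoff of 4.91%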
GPR119 ag: activates human GPR119 in a GPR151 counter-screen. shares compounds with GPR151 ag. activation, % at 11.2 µM. AID 1508611. 6,700 compounds, 0.3% hits. GPR119 PathHunter beta-arrestin cells, luminescence, 90 min; 0 = compound-well median, 100 = enzyme-acceptor control;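 active = mean percent activation in the counterscreen above 29.09%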;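 also: counterscreen on off-target GPR119 to flag nonselective hits from the GPR151 activator screen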
Active calls of the source: *; ! = not confirmed by another sample.

For Cn1c(O)c(C=Nc2ccc(Cl)cc2)c(=O)[nH]c1=S the results were FBW7 act 0, TEAD-YAP block -4, MITF primary 13 and GPR151 ag 0.
`Cc1ccc(CCNC(=O)CN2CCN(Cc3cccc(C)c3)C2=O)cc1` gave FBW7 act 0, TEAD-YAP block 8, MITF primary -4, GPR151 ag 5.5*, GPR151 confirm 0 and GPR119 ag -12.
Screening COc1cc(C(=O)N(Cc2nc(-c3ccc(C)cc3)no2)C(C)C)cc(OC)c1OC returned FBW7 act 0, TEAD-YAP block 6, MITF primary 9, GPR151 ag 8.3*, GPR151 confirm -2 and GPR119 ag -18.
For CCOc1ccc(C(Cc2cc(Cl)cc(Cl)c2O)[N+](=O)[O-])cc1OCC (stereo not drawn) the results were FBW7 act 0, TEAD-YAP block 12, MITF primary 11 and GPR151 ag -1.
Screening Cc1ccc(SCC(=O)Nc2cccc(F)c2)cc1 returned FBW7 act 0, TEAD-YAP block -57, MITF primary -10, GPR151 ag 6.4*, GPR151 confirm -1 and GPR119 ag -6.
Screening COc1cc2[nH]c(=S)nc(NCC(OC)OC)c2cc1OC returned FBW7 act 0, TEAD-YAP block 2, MITF primary 25, GPR151 ag 5.5*, GPR151 confirm 0 and GPR119 ag 0.
For CCOc1cc(/C=C2/C(=N)N3OC(C)=CC3=NC2=O)ccc1OCc1ccccc1F the results were FBW7 act 0, TEAD-YAP block 3, MITF primary 7 and GPR151 ag -1.
`Cn1cc(CCC(=O)NC2CCN(Cc3ccccc3)CC2)c2ccccc21` gave FBW7 act 0, TEAD-YAP block -4, MITF primary 1, GPR151 ag 5.9*, GPR151 confirm 2 and GPR119 ag 1.
For Cc1cc(C(=O)Nc2ccccc2C(F)(F)F)on1 the results were FBW7 act 0, TEAD-YAP block -6, MITF primary 7, GPR151 ag 5.3*, GPR151 confirm 1 and GPR119 ag 4.
Screening COc1cc2c(cc1NC(=O)c1ccoc1C)oc1ccccc12 returned FBW7 act 0, TEAD-YAP block -65, MITF primary -6, GPR151 ag 5.2*, GPR151 confirm 0 and GPR119 ag 3.
`C=C(C)CSc1nc2c(c(=O)n1-c1cccc(OC)c1)C1(CCCCC1)Cc1ccccc1-2` gave FBW7 act 0, TEAD-YAP block -5, MITF primary -3 and GPR151 ag 1.
Screening Cc1ccn2c(C(=O)NCc3cccc(Cl)c3)c(C)nc2c1 returned FBW7 act 0, TEAD-YAP block 5, MITF primary 2 and GPR151 ag -1.
O=C(Nc1cc(Cl)ccc1Oc1ccc(Br)c2ccccc12)c1cc(Cl)cc(I)c1O was read as FBW7 act 0, TEAD-YAP block 5, MITF primary -7 and GPR151 ag 1.
CCCCN(CC)c1cnn(-c2ccccc2)c(=O)c1N was read as FBW7 act 0, TEAD-YAP block -5, MITF primary 13, GPR151 ag 9.2*, GPR151 confirm 0 and GPR119 ag -1.
For FC(F)(F)c1ccc(NC2CCCCC2)nc1 the results were FBW7 act 1, TEAD-YAP block 12, MITF primary 7 and GPR151 ag 0.
`C[C@H]1CC[C@@]2(OC1)O[C@H]1C[C@H]3[C@@H]4CC[C@@H]5C[C@@H](O)CC[C@]5(C)[C@H]4CC[C@]3(C)[C@H]1[C@@H]2C` gave FBW7 act 0, TEAD-YAP block 9, MITF primary 9, GPR151 ag 5.6*!, GPR151 confirm 1 and GPR119 ag -8.
`O=C1Nc2ccc3ccccc3c2C(c2ccccc2)N1` (stereo not drawn) gave FBW7 act 1, TEAD-YAP block 16, MITF primary 1, GPR151 ag 9.1*, GPR151 confirm -1 and GPR119 ag -13.
For COc1ccc(NC(=O)CCS(=O)(=O)c2ccc3c(c2)SCC(=O)N3)cc1Cl the results were FBW7 act 0, TEAD-YAP block -1, MITF primary 3, GPR151 ag 5.2*, GPR151 confirm 1 and GPR119 ag 6.
`NC(CC(=O)O)c1ccc(F)cc1` (stereo not drawn) gave FBW7 act 0, TEAD-YAP block -1, MITF primary -3 and GPR151 ag -1.
`FC(F)(F)c1ccc(Cn2cnc3c(NC4CC4)nc(-c4ccc(N5CCOCC5)nc4)nc32)cc1` gave FBW7 act 0, TEAD-YAP block 0, MITF primary 1, GPR151 ag 8.0*, GPR151 confirm 1 and GPR119 ag -7.
Oc1ccc(C(c2ccc(O)cc2)c2ccc(F)cc2)cc1 was read as FBW7 act 0, TEAD-YAP block 7, MITF primary 6, GPR151 ag 7.7*, GPR151 confirm -1 and GPR119 ag 20.
`CC1CC(C)CN(C(=O)CN2C(=O)NC(Cc3ccccc3)(Cc3ccccc3)C2=O)C1` (stereo not drawn) gave FBW7 act 0, TEAD-YAP block 9, MITF primary 2, GPR151 ag 5.0*, GPR151 confirm 0 and GPR119 ag 13.
OC1CCN(Cc2ccc3c(c2)OCO3)CC1 was read as FBW7 act 0, TEAD-YAP block 1, MITF primary 35 and GPR151 ag -1.
`O=C(NCCO)/C(=C/c1cccc([N+](=O)[O-])c1)NC(=O)c1cccc(Br)c1` gave FBW7 act 0, TEAD-YAP block 0, MITF primary 4 and GPR151 ag 1.
For COc1cc2c(cc1OC)C(C(=O)N1CCCC(C)C1)C1c3ccccc3CCN1C2=O (stereo not drawn) the results were FBW7 act 1, TEAD-YAP block -2, MITF primary 23 and GPR151 ag -1.
For N#Cc1c(SCC(=O)O)nc(N2CCCCC2)c2c1CCCC2 the results were FBW7 act 0, TEAD-YAP block 5, MITF primary -1 and GPR151 ag 0.
`Nc1ccc2nc(N)sc2c1` gave FBW7 act 0, TEAD-YAP block 2, MITF primary 12 and GPR151 ag -2.
Screening O=C1CC(NC23CC4CC(CC(C4)C2)C3)C(=O)N1c1ccc(Br)cc1 (stereo not drawn) returned FBW7 act 0, TEAD-YAP block -1, MITF primary 0 and GPR151 ag 0.
For CN(C)C(CNCC(=O)Nc1ccc2c(c1)CCC2)c1ccccc1 (stereo not drawn) the results were FBW7 act 0, TEAD-YAP block -2, MITF primary 46 and GPR151 ag -2.
